The values below come from PubChem BioAssay AID2284385 (EPA ToxCast).

Several values for one entry are separate records, joined by “and”; a condition that tells them apart may be missing. Equal entries are not always repeated. Activity calls are given as the source filed them. How the source made its calls: active means hit-call score of the fitted dose curve at least 0.9, where 1 is the maximum; inactive means score below 0.9.

Chain of human Peroxisome proliferator-activated Receptor alpha (PPARa), PPARA (gene 5465) (Q07869 whole entry, looked up): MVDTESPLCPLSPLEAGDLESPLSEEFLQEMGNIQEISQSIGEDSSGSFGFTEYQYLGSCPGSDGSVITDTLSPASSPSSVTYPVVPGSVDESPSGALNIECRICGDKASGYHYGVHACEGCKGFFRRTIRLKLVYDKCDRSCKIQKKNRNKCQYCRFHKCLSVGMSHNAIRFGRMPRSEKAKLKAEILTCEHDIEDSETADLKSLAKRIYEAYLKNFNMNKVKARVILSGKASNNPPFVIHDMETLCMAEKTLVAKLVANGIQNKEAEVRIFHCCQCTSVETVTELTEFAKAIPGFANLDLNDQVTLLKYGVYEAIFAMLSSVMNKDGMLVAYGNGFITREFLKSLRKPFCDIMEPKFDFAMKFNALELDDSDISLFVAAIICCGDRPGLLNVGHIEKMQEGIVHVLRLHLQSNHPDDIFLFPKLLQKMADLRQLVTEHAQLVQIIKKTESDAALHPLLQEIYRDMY

This test concerns the target human Peroxisome proliferator-activated Receptor alpha (PPARa), PPARA (gene 5465) (UniProt Q07869). The test is described as follows: ERF_TW_NR_COA_hPPARA: Eurofins (ERF) Nuclear Receptor (NR) Functional Coactivator Assay for human Peroxisome proliferator-activated Receptor alpha (PPARa) Agonism & Antagonism, conducted at Taiwan lab site. The protocol:
ERF_TW_NR_COA_hPPARA is a biochemical, single-readout assay that uses extracted gene-proteins in a cell-free assay. Measurements were taken 3 hours after chemical dosing in a 96-well plate. See PPARalpha Human NHR Functional Agonist Coactivator Assay, Panlabs.ERF_TW_NR_COA_hPPARA is an assay component calculated from the ERF_TW_NR_COA_hPPARA assay. It is designed to measure FRET using a type of binding reporter as detected by fluorescence intensity of GW7647 with fluorimetry technology.Data from the assay component ERF_TW_NR_COA_hPPARA was analyzed at the assay endpoint, ERF_TW_NR_COA_hPPARA, in the positive analysis fitting direction relative to DMSO as the negative control and baseline of activity. Using a type of binding reporter, gain-of-signal activity can be used to understand changes in binding as they relate to gene PPARA. To generalize the intended target to other relatable targets, this assay endpoint is annotated to the nuclear receptor intended target family, where the subfamily is non-steroidal.
Human recombinant peroxisome proliferators-activated receptor alpha (PPARA, PPARa, PPAR-alpha) hPPAR, NR1C1) receptors expressed in insect are used. Test compound and/or vehicle is incubated with the 2.5 nM receptors and binding buffer in modified kit buffer pH 7.4 for 3 hours at RT. Determination of the amount of complex formed is read microplate reader (excitation:337 nm, emission: 520/490 nm). Test compound-induced increase fluorescence by 50 percent or more (>/=50%) relative to the 1 uM GW7647 response indicates possible PPARa receptor agonist activity. Test compound-induced inhibition of 20 nM GW7647-induced fluorescence response by 50 percent or more (>/=50%) indicates receptor antagonist activity.
Turning to `O=S(=O)(O)C(F)(F)C(F)(F)C(F)(F)C(F)(F)C(F)(F)C(F)(F)F`, the result was inactive.
Consider `O=S(=O)(O)C(F)(F)C(F)(F)C(F)(F)C(F)(F)C(F)(F)C(F)(F)C(F)(F)C(F)(F)F`, for which the compound was classed as inactive.
Take `O=C(O)C(F)(F)C(F)(F)C(F)(F)C(F)(F)C(F)(F)C(F)(F)F`: the AC50 is 50 µM (active).
The same measure, in the same setting: the same measure for `O=C(O)C(F)(F)OC(F)(F)C(F)(F)OC(F)(F)F`: 19.3 µM (active); for `O=C(O)C(F)(F)C(F)(F)C(F)(F)C(F)(F)C(F)(F)C(F)(F)C(F)(F)F`: 11.5 µM (active) and 17.1 µM (active).
